PubChem BioAssay AID1053173 (Broad Institute, 2014)
In all, about 1,500 compounds went through this assay and about 390 (26%) were called active. No rule for the calls is given here. Only a sample is shown. Results with a measured potency or affinity are listed apart.

These compounds were tested against Histone-lysine N-methyltransferase NSD2 (Homo sapiens) (UniProt O96028) (assay: blockers of NSD2 H4 peptide methylation – biochemical, AlphaScreen, cherry-picked samples, dose response (AID 1053173)). Details: 120 min; series mostly up to 10 µM.
Chain of Histone-lysine N-methyltransferase NSD2 (Homo sapiens) (O96028 whole entry, looked up): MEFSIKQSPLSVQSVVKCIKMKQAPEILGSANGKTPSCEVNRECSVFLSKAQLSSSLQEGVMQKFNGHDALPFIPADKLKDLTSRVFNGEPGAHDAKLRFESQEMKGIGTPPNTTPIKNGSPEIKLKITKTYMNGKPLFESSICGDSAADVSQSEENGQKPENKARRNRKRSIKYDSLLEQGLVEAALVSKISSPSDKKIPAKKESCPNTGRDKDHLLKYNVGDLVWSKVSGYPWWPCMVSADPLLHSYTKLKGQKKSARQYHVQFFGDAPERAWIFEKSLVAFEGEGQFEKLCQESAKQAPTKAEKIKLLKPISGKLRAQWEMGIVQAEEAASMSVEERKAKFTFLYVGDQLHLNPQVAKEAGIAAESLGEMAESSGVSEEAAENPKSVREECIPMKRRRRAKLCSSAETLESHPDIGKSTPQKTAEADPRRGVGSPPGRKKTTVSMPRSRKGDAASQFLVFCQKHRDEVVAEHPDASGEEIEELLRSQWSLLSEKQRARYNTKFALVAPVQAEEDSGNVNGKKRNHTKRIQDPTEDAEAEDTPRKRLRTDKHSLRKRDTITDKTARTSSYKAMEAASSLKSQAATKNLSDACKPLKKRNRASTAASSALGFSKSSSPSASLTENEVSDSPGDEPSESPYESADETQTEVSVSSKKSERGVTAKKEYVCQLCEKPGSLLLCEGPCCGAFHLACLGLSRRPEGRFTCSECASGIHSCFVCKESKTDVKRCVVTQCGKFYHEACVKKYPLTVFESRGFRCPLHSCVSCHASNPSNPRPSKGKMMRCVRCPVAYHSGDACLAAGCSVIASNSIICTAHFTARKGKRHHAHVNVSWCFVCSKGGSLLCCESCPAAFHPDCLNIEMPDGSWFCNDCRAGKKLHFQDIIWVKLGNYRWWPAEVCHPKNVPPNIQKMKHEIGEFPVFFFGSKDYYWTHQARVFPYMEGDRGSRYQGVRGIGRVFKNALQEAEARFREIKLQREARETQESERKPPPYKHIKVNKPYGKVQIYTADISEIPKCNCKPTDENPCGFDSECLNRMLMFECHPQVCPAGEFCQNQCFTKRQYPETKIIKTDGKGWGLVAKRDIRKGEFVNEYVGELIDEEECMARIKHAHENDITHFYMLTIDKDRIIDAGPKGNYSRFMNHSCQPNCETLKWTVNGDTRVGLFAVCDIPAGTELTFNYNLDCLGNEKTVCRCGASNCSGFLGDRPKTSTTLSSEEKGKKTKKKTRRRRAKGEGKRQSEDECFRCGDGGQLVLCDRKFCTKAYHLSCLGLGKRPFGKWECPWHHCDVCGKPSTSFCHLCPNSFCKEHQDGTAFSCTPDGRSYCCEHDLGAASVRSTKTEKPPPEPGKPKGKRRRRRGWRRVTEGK

outcome, inactive:
O=C1CN(C(=O)COC(=O)c2ccc([N+](=O)[O-])s2)c2ccccc2N1
CCN(CC)S(=O)(=O)c1ccc(N2CCN(C)CC2)c(NC(=O)Nc2ccccc2F)c1
Cc1ccc(S(=O)(=O)N2CCN(C(=O)C(F)(F)F)C2c2ccc(N(C)C)cc2)cc1 (stereo unspecified)
Cc1ccccc1CN1CCN(C(=O)c2ccco2)CC1
CC1Oc2ccc(C#N)cc2N(Cc2cccc(F)c2)C1=O (stereo unspecified)
C=CCN1CCN(C(c2cccc(OC)c2OC)c2nnnn2CCC(C)C)CC1 (stereo unspecified)
CC(=O)c1ccc(NC(=O)CC2Nc3cccc4cccc(c34)NC2=O)cc1 (stereo unspecified)
O=C1CCCC2=C1C(c1ccc(O)c(O)c1)c1c(ccc3ncccc13)N2 (stereo unspecified)
COCCCNC(=S)Nc1cccc2ncccc12
CN(CCc1ccccc1)C1CCCN(S(=O)(=O)N(C)C)C1 (stereo unspecified)
C/C(CC(=O)NCCCN1CCOCC1)=N\NC(=O)COc1ccc(Cl)cc1
O=C(COC(=O)c1ccc([N+](=O)[O-])o1)NC1CCS(=O)(=O)C1 (stereo unspecified)
Cc1cccc(NC(=O)c2ccc(NS(=O)(=O)c3cccc4cccnc34)cc2)c1
Cc1ccc(CSc2nnc(Nc3ccc(C)cc3)s2)cc1
CN(c1ccc(C(=O)O)cc1)S(=O)(=O)c1ccccc1
Cc1cc(C)c2c(c1)N[C@H](c1cccs1)[C@@H]1CCO[C@H]21
CC(NC(=O)c1cccc(Br)c1)c1ccccc1 (stereo unspecified)
CCN(CC)C(=O)COc1ccc2oc(C)c(C(=O)OC(C)C)c2c1
COc1ccc(C)cc1NC(=O)CCNC(=O)Cn1cnc2ccccc2c1=O
Cc1ccc(Cn2c(SCC(=O)NCC3CCCO3)nc3c2c(=O)n(C)c(=O)n3C)cc1 (stereo unspecified)
C/C(C=Nn1c(-c2ccc(F)cc2)n[nH]c1=S)=C/c1ccco1
Cc1cc2ccccn2c1C(=O)c1ccc([N+](=O)[O-])o1
Cc1ccc(C(=O)NC(=S)NNC(=O)c2ccccc2O)cc1
COc1ccc(S(=O)(=O)NCc2ccc3c(c2)OCO3)cc1OC
Cn1c(COc2ccc(Cl)cc2)nnc1SCC(=O)NC1CCCCC1
Cc1ccc(S(=O)(=O)N2CCCC(N3CCOCC3)C2)cc1Cl (stereo unspecified)
O=C1CC(C(=O)N2CCc3ccccc32)CN1c1ccccc1 (stereo unspecified)
O=C(OCC(=O)N1CCOCC1)c1ccc(Br)cc1
O=C(NCCC(=O)N1CCc2ccccc21)c1ccco1
O=C(c1cc(-c2ccc(Cl)cc2)n(-c2ccc(Cl)cc2)n1)N1CCOCC1
C=CCn1c(SCc2ccc3c(c2)OCO3)nc2scc(-c3ccco3)c2c1=O
Cc1cccc(OCC(=O)Nc2ncn[nH]2)c1C
N#Cc1ccc(OCC(=O)NCCCn2ccnc2)cc1
COCCCNC(=O)COc1ccc(Cl)c(C)c1
Cc1cc(OCCn2nc(C(=O)O)c3ccccc3c2=O)ccc1C(C)C
COCCNc1nc(-c2ccccc2)nc2ccccc12
CC(=O)c1ccc(NC(=S)NCCc2cccc(Cl)c2)cc1
COCCNC(=O)CN(C(=O)CCC(=O)Nc1nccs1)c1ccc2c(c1)OCO2
CCOC(=O)c1cc(NC(=O)CN2CCCC2)cc(C(=O)OCC)c1
O=C(Cn1cnc2c(cnn2-c2ccccc2)c1=O)OCc1ccccc1
CN(C)S(=O)(=O)c1ccc(Cl)c(C(=O)OCC(=O)c2ccco2)c1
COc1ccc(CN(C(=O)c2cccc(OC)c2)C2CCS(=O)(=O)C2)cc1 (stereo unspecified)
CN(C(=O)CN1C(=O)S/C(=C\c2ccccc2F)C1=O)C1CCS(=O)(=O)C1 (stereo unspecified)
COC(=O)c1nc(NC(=O)c2ccccc2)n[nH]1
Cc1ccc(C)c(NC(=S)Nc2cccc3cnccc23)c1
O=C(Nc1cc(Cl)ccc1-n1cncn1)c1cccs1
COc1ccc(C(C(=O)NC(C)(C)C)N(C(=O)CCC(=O)Nc2cc(C)on2)c2ccccc2F)cc1 (stereo unspecified)
COc1cccc(/C=C2\N=C(SC)SC2=O)c1OC
Cc1c(C(=O)N2CCN(c3ccc(F)cc3)CC2)sc2ncnc(N3CCN(c4ccccn4)CC3)c12
COC(=O)c1ccc(Cn2cnc3c(sc4nc(N5CCOCC5)c5c(c43)CCCC5)c2=O)o1
CC(C)c1nc2oc3c(NCC4CCCO4)ncnc3c2c2c1COC(C)(C)C2 (stereo unspecified)
CCO/C=C/C(=O)N(C)CCC#N
CCN(CC)C(=O)CSc1nc2ccccc2c(=O)n1CCC(=O)NCc1ccc(F)cc1
COc1cc(NC(=O)CCn2c(=O)oc3ccccc32)cc(OC)c1OC
Cc1[nH][nH]c(=O)c1C(c1ccc(-c2cccc(C(=O)O)c2)o1)c1c(C)[nH][nH]c1=O
Cc1[nH][nH]c(=O)c1C(c1ccc(-c2ccc(F)cc2)o1)c1c(C)[nH][nH]c1=O
Cc1ccc(OCCCC(=O)Nc2ccccc2C(F)(F)F)cc1
O=C(CC1SC2=NCCN2C1=O)Nc1ccccc1 (stereo unspecified)
Cc1cccc(C)c1OCC(O)CNS(=O)(=O)c1ccccc1C(=O)N1CCCCC1 (stereo unspecified)
Cc1ccc(-n2nc3c(=O)n(CC(=O)NCc4ccccc4)nc(C)c3c2C)cc1
Fc1ccc(C2CCNCC2COc2ccc3c(c2)OCO3)cc1 (stereo unspecified)
CN(C)Cc1cc(O)c(CN(C)C)cc1O
Cc1ccc(S(=O)(=O)N2CCOCC2)cc1NC(=O)CSc1ccccn1
COc1cc2[nH]c(Cl)c([N+](=O)[O-])c2cc1OC
O=C(Nc1cccc(O)c1)c1ccc(Br)cc1
COc1cc(/C=C/c2nc3ccccc3c(=O)[nH]2)cc(Cl)c1O
CC(=O)Nc1cccc(C(=O)OCc2ccccc2)c1
Nc1nc(=S)c2ncn(C3OC(CO)C(O)C3O)c2[nH]1 (stereo unspecified)
O=C(/C=C/c1ccc(-c2ccccc2)cc1)NCc1cccnc1
CC(C)(C)CC(=O)Nc1nnc(SCC(=O)NCc2cccs2)s1
C=CCn1c(=NC(=O)c2ccc(S(=O)(=O)N3CCCC3)cc2)sc2cc(NC(C)=O)ccc21
